# Results taken from the supplement of paper PMC8728848.
# The entries come from a sample that favours the strongest signals as a whole.
# Legend:
# Experiment in all cases: glycan array binding signal (z-score within array); higher = stronger binding
# Conditions in all cases: glycan notation: IUPAC condensed, linker removed
# [1] = target: Gal(b1-4)GlcNAc(b1-3)[GlcNAc(b1-6)]Gal(b1-4)GlcNAc
# How it was run: (§1)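 Arrays were curated from the Consortium for Functional Glycomics database, 3228 in total, and kept only where the protein sequence was available. Binding is expressed as a within-array Z-score. This score was averaged across arrays of the same protein sequence at different concentrations or buffers and across linkers, and negative values can be read as non-binding.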
# [2] = target: Gal(b1-4)GlcNAc6P
# How it was run: as §1
# [3] = target: Gal3S(b1-4)Glc
# How it was run: as §1
# [4] = target: Gal3S(b1-4)Glc6S
# How it was run: as §1
# [5] = target: Gal3S(b1-4)[Fuc(a1-3)]GlcNAc6S
# How it was run: as §1
# [6] = target: Gal3S6S(b1-4)GlcNAc
# How it was run: as §1
# [7] = target: Gal4S6S(b1-4)GlcNAc
# How it was run: as §1
# [8] = target: Gal6S(b1-4)Glc
# How it was run: as §1
# [9] = target: GalNAc(a1-3)GalNAc(b1-3)Gal(a1-4)Gal(b1-4)Glc
# How it was run: as §1
# [10] = target: GalNAc(a1-3)GalNAc(b1-3)Gal(a1-4)Gal(b1-4)GlcNAc
# How it was run: as §1
# [11] = target: GalNAc(b1-4)Gal(b1-4)Glc
# How it was run: as §1
# [12] = target: GalNAc3S(b1-4)GlcNAc
# How it was run: as §1
# [13] = target: Glc(a1-6)Glc(a1-6)Glc(a1-6)Glc
# How it was run: as §1
# [14] = target: GlcNAc(b1-3)Gal(b1-4)GlcNAc(b1-3)Gal(b1-4)GlcNAc(b1-3)Gal(b1-4)GlcNAc(b1-3)Gal(b1-4)GlcNAc(b1-2)Man(a1-3)[GlcNAc(b1-3)Gal(b1-4)GlcNAc(b1-3)Gal(b1-4)GlcNAc(b1-3)Gal(b1-4)GlcNAc(b1-3)Gal(b1-4)GlcNAc(b1-2)Man(a1-6)]Man(b1-4)GlcNAc(b1-4)[Fuc(a1-6)]GlcNAc
# How it was run: as §1
# [15] = target: GlcNAc(b1-4)[GlcNAc(b1-6)]GalNAc
# How it was run: as §1
# [16] = target: Man(a1-3)[Man(a1-6)]Man(a1-6)[Man(a1-2)Man(a1-3)]Man(b1-4)GlcNAc(b1-4)GlcNAc
# How it was run: as §1
# [17] = target: Man(a1-3)[Man(a1-6)]Man(a1-6)[Man(a1-3)]Man
# How it was run: as §1
# [18] = target: Man(a1-6)Man
# How it was run: as §1
# [19] = target: Neu5Ac(a2-3)Gal(b1-3)[Fuc(a1-4)]GlcNAc(b1-3)Gal(b1-4)[Fuc(a1-3)]GlcNAc
# How it was run: as §1
# [20] = target: Neu5Ac(a2-3)Gal(b1-3)[Neu5Ac(a2-6)]GalNAc
# How it was run: as §1
# [21] = target: Neu5Ac(a2-3)Gal(b1-4)GlcNAc(b1-2)Man
# How it was run: as §1
# [22] = target: Neu5Ac(a2-3)Gal(b1-4)GlcNAc(b1-2)Man(a1-3)[GlcNAc(b1-4)][Neu5Ac(a2-3)Gal(b1-4)GlcNAc(b1-2)Man(a1-6)]Man(b1-4)GlcNAc(b1-4)GlcNAc
# How it was run: as §1
# [23] = target: Neu5Ac(a2-3)[GalNAc(b1-4)]Gal(b1-4)GlcNAc
# How it was run: as §1
# [24] = target: Neu5Ac(a2-6)Gal(b1-4)GlcNAc(b1-2)Man(a1-3)[Gal(b1-4)GlcNAc(b1-2)Man(a1-6)]Man(b1-4)GlcNAc(b1-4)GlcNAc
# How it was run: as §1
# [25] = target: Neu5Ac(a2-6)Gal(b1-4)GlcNAc(b1-2)Man(a1-3)[GlcNAc(b1-4)][Neu5Ac(a2-6)Gal(b1-4)GlcNAc(b1-2)Man(a1-6)]Man(b1-4)GlcNAc(b1-4)GlcNAc
# How it was run: as §1
# [26] = target: Neu5Ac(a2-6)Gal(b1-4)GlcNAc(b1-2)[Neu5Ac(a2-6)Gal(b1-4)GlcNAc(b1-4)]Man(a1-3)[GlcNAc(b1-4)][Neu5Ac(a2-6)Gal(b1-4)GlcNAc(b1-2)[Neu5Ac(a2-6)Gal(b1-4)GlcNAc(b1-6)]Man(a1-6)]Man(b1-4)GlcNAc(b1-4)GlcNAc
# How it was run: as §1
# [27] = target: Neu5Ac(a2-6)Gal(b1-4)GlcNAc(b1-3)Gal(b1-4)GlcNAc(b1-2)Man(a1-3)[Neu5Ac(a2-6)Gal(b1-4)GlcNAc(b1-3)Gal(b1-4)GlcNAc(b1-2)Man(a1-6)]GalNAc
# How it was run: as §1
# [28] = target: Neu5Ac(a2-6)GalNAc(b1-4)GlcNAc6S
# How it was run: as §1
# [29] = target: Neu5Ac(a2-8)Neu5Ac
# How it was run: as §1
# [30] = target: Neu5Ac(a2-8)Neu5Ac(a2-8)Neu5Ac(a2-8)Neu5Ac(a2-3)[GalNAc(b1-4)]Gal(b1-4)Glc
# How it was run: as §1
binder,measurement,setting,value
Clone646PsrP (Streptococcus pneumoniae) (protein) MDHHHHHHHHASENLYFQGAPAINASLNIAKSETKVYTGEGVDSVYRVPIYYKLKVTNDGSKLTFTYTVTYVNPKTNDLGNISSMRPGYSIYNSGTSTQTMLTLGSDLGKPSGVKNYITDKNGRQVLSYNTSTMTTQGSGYTWGNGAQMNGFFAKKGYGLTSSWTVPITGTDTSFTFTPYAARTDRIGINYFNGGGKVVESSTTSQSLSQSKSLSVSAS,glycan array binding signal (z-score),[1],-0.238
same,glycan array binding signal (z-score),[2],2.57
same,glycan array binding signal (z-score),[3],1.81
same,glycan array binding signal (z-score),[4],1.63
same,glycan array binding signal (z-score),[5],3.08
same,glycan array binding signal (z-score),[6],2.75
same,glycan array binding signal (z-score),[7],0.386
same,glycan array binding signal (z-score),[8],-0.221
same,glycan array binding signal (z-score),[9],-0.265
same,glycan array binding signal (z-score),[10],-0.546
same,glycan array binding signal (z-score),[11],2.93
same,glycan array binding signal (z-score),[12],2.09
same,glycan array binding signal (z-score),[13],3.01
same,glycan array binding signal (z-score),[14],-0.863
same,glycan array binding signal (z-score),[15],-0.205
same,glycan array binding signal (z-score),[16],1.06
same,glycan array binding signal (z-score),[17],3.32
same,glycan array binding signal (z-score),[18],4.74
same,glycan array binding signal (z-score),[19],-0.482
same,glycan array binding signal (z-score),[20],-0.254
same,glycan array binding signal (z-score),[21],2.89
same,glycan array binding signal (z-score),[22],-0.995
same,glycan array binding signal (z-score),[23],-0.733
same,glycan array binding signal (z-score),[24],-0.713
same,glycan array binding signal (z-score),[25],-0.966
same,glycan array binding signal (z-score),[26],-0.332
same,glycan array binding signal (z-score),[27],-0.421
same,glycan array binding signal (z-score),[28],-0.113
same,glycan array binding signal (z-score),[29],0.174
same,glycan array binding signal (z-score),[30],-0.64
